Consider 20 compounds from PubChem BioAssay (EPA / NIEHS).

Active and inactive are the calls of the source. How the source made its calls: active means hit-call score of the fitted dose curve at least 0.9, where 1 is the maximum; inactive means score below 0.9.

The experiment in a line: CCTE_Harrill_HTTr_Apoptosis_MCF7: CCTE's 6-hour Apoptosis Assessment for the High-Throughput Transcriptomics (HTTr) Platform, in MCF-7 cells cultured in DMEM + 10% fetal bovine serum, Harrill Lab (AID 2284011). The method, boiled down:
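High-content imaging of CellEvent Caspase 3/7 Green signal follows a six-hour exposure, with eight concentrations per chemical. MCF-7 cells grown in DMEM plus 10% fetal bovine serum; activity fitted in both directions against DMSO.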
Consider `CC[C@H]1OC(=O)[C@H](C)[C@@H](O[C@H]2C[C@@](C)(OC)[C@@H](O)[C@H](C)O2)[C@H](C)[C@@H](O[C@@H]2O[C@H](C)C[C@H](N(C)C)[C@H]2O)[C@](C)(O)C[C@@H](C)C(=NOCOCCOC)[C@H](C)[C@@H](O)[C@]1(C)O`, for which the outcome was inactive.

For the compound `C1CN(SSN2CCOCC2)CCO1`, the result was inactive.

As to `CCCCCCC(O)CO` (stereo not given), the result was inactive.

Regarding `Cc1oncc1C(=O)Nc1ccc(C(F)(F)F)cc1`, the result was inactive.

Consider `CCCOC(=O)CCCCC(=O)OCCC`, for which the outcome was inactive.

Regarding `C[C@]12C=CC(=O)C=C1CC[C@@H]1[C@@H]2[C@@H](O)C[C@@]2(C)[C@H]1CC[C@]2(O)C(=O)CO`, the result was inactive.

`[Cl][Nd]([Cl])[Cl]`: the outcome was inactive.

In the case of `O=C(/C=C/C=C/c1ccc2c(c1)OCO2)N1CCCCC1`, the outcome was inactive.

`CCCCC(CC)COC(=O)c1ccccc1` (stereo not given): the outcome was inactive.

`Cc1c(C)c([N+](=O)[O-])c(C(C)(C)C)c([N+](=O)[O-])c1C`: the outcome was inactive.

With `OC1CCCCCCCCCCC1`, the result was inactive.

Regarding `O=C(O)CCCC[C@@H]1SC[C@@H]2NC(=O)N[C@@H]21`, the outcome was inactive.

With `O=C1CCCCCCCCCCC(=O)OCCO1`, the result was inactive.

For `O=C(O)c1ccccc1Nc1cccc(C(F)(F)F)c1`, the outcome was inactive.

As to `Cc1ccccc1C`, the result was inactive.

For `O=c1[nH]c(=O)c2[nH]c(=O)[nH]c2[nH]1`, the result was inactive.

As for `O=C1C=CC(=O)O1`, the outcome was inactive.

`COc1ccc(C(Cl)=C(c2ccc(OC)cc2)c2ccc(OC)cc2)cc1`: the outcome was inactive.

For the compound `CCCCCCCC/C=C\CCCCCCCC(=O)O`, the result was inactive.

Take `Nc1ccc(N=Nc2ccccc2)c(N)n1`: the outcome was inactive.
